Source: PubChem BioAssay (several laboratories)
An excerpt weighted towards active compounds, which were near 1.6% of everything screened.
V-ATPase pHluor = regulators of yeast V-ATPase proton pumping, primary screen, pHLuorin cytosolic pH fluorescence; S. cerevisiae; response, % at 10 µM; 350,000 compounds, 0.37% hits; AID 504577, 2011; in the data active = response mostly above about 7.3%, no sharp cut-off; inactive = mostly below about 5.4%; note: actives read high
NALP3 yeast inh = NALP3 inflammasome inhibitors in reconstituted yeast, primary screen, luminescence, uHTS | Yeast reconstituted NLRP3/ASC/caspase-1, beta-gal luminescence, 24 h | inhibition, % at 10 µM | 330,000 compounds, 0.39% hits;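 active = inhibition of 50% or more; inactive = inhibition below 50%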;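 note: plate controls were induced DMSO wells for no effect and uninduced yeast grown without galactose for full effect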
Yeast superoxide = reduction of superoxide in aged yeast, primary screen, HTS; S. cerevisiae aged cells, superoxide DHE fluorescence; hits give low values; superoxide response (% of plate mean), % at 10 µM; 330,000 compounds, 0.18% hits;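 active = superoxide response under a set limit, about three screen SD below normal, cut at about 65% in these data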;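 note: yeast aged for seven days with compound at 30 °C before DHE staining; 100% = average MFI of all compound-treated wells on the plate with controls excluded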
Rce1 inhib = yeast Rce1p protease inhibitors, primary screen, biochemical, fluorescence, cell-free homogeneous. yeast membranes, quenched prenylated peptide cleavage fluorescence. AID 2563, 2010. 290,000 compounds, 0.27% hits. calls only;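 active = fall in fluorescence gain of 50% or more versus controls, with final raw signal at or below 3038400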;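 note: plate controls were neutral control wells for no effect and wells lacking membranes for full effect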
Target sequence (Q03530 whole entry, looked up): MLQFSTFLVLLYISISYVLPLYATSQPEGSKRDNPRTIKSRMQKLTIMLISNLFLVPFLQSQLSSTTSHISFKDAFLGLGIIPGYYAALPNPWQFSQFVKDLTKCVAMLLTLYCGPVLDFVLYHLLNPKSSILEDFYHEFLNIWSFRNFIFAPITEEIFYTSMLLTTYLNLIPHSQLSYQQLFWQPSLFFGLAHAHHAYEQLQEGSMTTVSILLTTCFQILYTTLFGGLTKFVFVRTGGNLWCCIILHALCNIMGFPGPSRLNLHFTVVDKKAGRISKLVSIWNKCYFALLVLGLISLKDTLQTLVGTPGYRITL
NALP1 inh = NALP1 inflammasome inhibitors in reconstituted yeast, colorimetric, S. cerevisiae, triplicate retest; S. cerevisiae NALP1/ASC/caspase-1 growth, X-gal OD620, 72 h; inhibition, % at 10 µM; 280,000 compounds, 0.61% hits; AID 2071, 2009; in the data active = inhibition mostly above about 24%, no sharp cut-off; inactive = mostly below about 32%
PERK inh = block of dimerizer-induced PERK translation repression, primary screen, PERK inhibitor project, CHO PERK-DD cells, SEAP luminescence, HTS; Eukaryotic translation initiation factor 2-alpha kinase 3 (Homo sapiens), Q9NZJ5; CHO PERK-DD fusion, SEAP luminescence translation reporter; inhibition, % at 5.6 µM; AID 1416, 2008; 220,000 compounds, 0.17% hits;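 active = inhibition above the mean inhibition of all tested compounds plus 3 SD, set separately per screening campaign, cut at about 2.9% in these data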;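 note: PERK kinase domain activated by AP20187 dimerizer at 100 nM; 0% = DMSO with dimerizer and 100% = rapamycin at 8.4 µM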
Superoxide pick = superoxide lowering in aged yeast cells, confirmation, cherry picked compounds | shares compounds with Yeast superoxide | S. cerevisiae aging, superoxide DHE fluorescence; hits give low values | superoxide response (% of plate), % at 10 µM | 850 compounds, 1% hits | AID 434994, 2010;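 active = superoxide signal below 65% of the plate average of sample wells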;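 note: cells aged with compound for 7 days at 30 degrees C before staining; 100% equals mean DHE fluorescence of all compound wells on the plate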
DHE fluor count = DHE quenching or ROS scavenging interference in aged yeast, artefact control for yeast caloric restriction mimetic project, S. cerevisiae BY4741, flow cytometry. shares compounds with Yeast superoxide. DHE fluorescence; hits give low values. fluorescence response, % at 10 µM. 850 tested, under 10 active;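 active = fluorescence response below 15%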;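 note: percent of the mean fluorescence averaged over all compound wells on the plate; lower means stronger quenching of DHE signal or ROS scavenging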
Starred values were filed as active, the others as inactive.

Results for O=C(Cc1ccccc1F)Nc1cc(S(=O)(=O)N2CCOCC2)ccc1N1CCCC1 ?
NALP3 yeast inh: 7; Yeast superoxide: 94; Superoxide pick: 110; DHE fluor count: 105

What do the screens show for `CC1=C(C(=O)N2CCOCC2)CC(CC(=O)NC2CCCC2)C(=O)N1CCCN1CCCC1=O` (stereo unspecified)?
V-ATPase pHluor: -1

What do the screens show for `COC(=O)c1ccccc1NS(=O)(=O)c1ccc(F)cc1`?
V-ATPase pHluor: -1; NALP3 yeast inh: -82; Yeast superoxide: 127; Rce1 inhib: inactive; NALP1 inh: -5; PERK inh: 0; Superoxide pick: 104; DHE fluor count: 86

What do the screens show for `O=S(=O)(c1ccc(Cl)cc1)c1ccccn1`?
V-ATPase pHluor: -7; NALP3 yeast inh: -10; Yeast superoxide: 101; Rce1 inhib: inactive; NALP1 inh: 20; PERK inh: 1

Results for COc1ccc(C(=O)CC(C(=O)O)c2ccc3c(c2)OCO3)cc1OC (stereo unspecified) ?
V-ATPase pHluor: 1

What do the screens show for `O=C(O)c1cnc2ccccc2n1`?
V-ATPase pHluor: 1; NALP3 yeast inh: 0; Yeast superoxide: 64*; Rce1 inhib: inactive; NALP1 inh: 10; PERK inh: 0; Superoxide pick: 71; DHE fluor count: 94

What do the screens show for `Cc1ccc(-c2nnc(Nc3ccc(OCC(N)=O)cc3)c3ccccc23)cc1S(N)(=O)=O`?
V-ATPase pHluor: 1; NALP3 yeast inh: -4; Yeast superoxide: 104; Rce1 inhib: inactive; NALP1 inh: 22; Superoxide pick: 104; DHE fluor count: 97

What do the screens show for `COc1ccc(C)cc1N(C(=O)c1ccccc1)c1nc2ccccc2s1`?
V-ATPase pHluor: 1; NALP3 yeast inh: 15; Yeast superoxide: 98; Rce1 inhib: inactive; NALP1 inh: 23; PERK inh: 0

Results for CCOc1ccc(C(=O)N2CCN(c3cccc(C)c3C)CC2)cc1 ?
V-ATPase pHluor: 0; NALP3 yeast inh: 4; Yeast superoxide: 99; Rce1 inhib: inactive; NALP1 inh: -15; PERK inh: 0; Superoxide pick: 107; DHE fluor count: 89

How did COc1ccc(NC(=O)N2CCc3ccccc3C2)cc1 do in these assays?
V-ATPase pHluor: -1; NALP3 yeast inh: 18; Yeast superoxide: 52*; Rce1 inhib: inactive; NALP1 inh: 3; Superoxide pick: 101; DHE fluor count: 102

What do the screens show for `Cc1ccc(-c2nnc(Nc3ccc(C(=O)N(C)C)cc3)c3ccccc23)cc1S(=O)(=O)NCC1CCCO1` (stereo unspecified)?
V-ATPase pHluor: 3; NALP3 yeast inh: -20; Yeast superoxide: 97; Rce1 inhib: inactive; NALP1 inh: 39; PERK inh: 1; Superoxide pick: 115; DHE fluor count: 115

What do the screens show for `CCN(C(=O)CSc1nncs1)c1c(N)n(Cc2ccccc2)c(=O)[nH]c1=O`?
V-ATPase pHluor: -2; NALP3 yeast inh: -7; Yeast superoxide: 126; Rce1 inhib: inactive; NALP1 inh: 9; PERK inh: 2

How did Cc1cccc(-c2cc3nc(-c4ccccc4)cc(=O)n3[nH]2)c1 do in these assays?
V-ATPase pHluor: 0; NALP3 yeast inh: 13; Yeast superoxide: 96; Rce1 inhib: inactive; NALP1 inh: -2; Superoxide pick: 117; DHE fluor count: 112

What do the screens show for `O=C(CC(Cc1ccccc1)C(=O)O)Nc1ccccc1` (stereo unspecified)?
V-ATPase pHluor: -4; NALP3 yeast inh: 9; Yeast superoxide: 50*; Rce1 inhib: inactive; NALP1 inh: 21; Superoxide pick: 94; DHE fluor count: 92
